Active and inactive are the calls of the source. Calls come from the whole dose curve; as a rule, active = well fitted inhibition curve with a large enough effect; inactive = no such curve, though single readings can be large or run the other way.
biological target: 4'-phosphopantetheinyl transferase ffp (Bacillus subtilis) (UniProt Q9F4F7); assay: Inhibitos of Bacillus subtilis Sfp phosphopantetheinyl transferase (PPTase): Dry Powder Followup; details: purified Sfp PPTase enzyme assay, dry powder retest
Sequence (Q9F4F7 whole entry, looked up): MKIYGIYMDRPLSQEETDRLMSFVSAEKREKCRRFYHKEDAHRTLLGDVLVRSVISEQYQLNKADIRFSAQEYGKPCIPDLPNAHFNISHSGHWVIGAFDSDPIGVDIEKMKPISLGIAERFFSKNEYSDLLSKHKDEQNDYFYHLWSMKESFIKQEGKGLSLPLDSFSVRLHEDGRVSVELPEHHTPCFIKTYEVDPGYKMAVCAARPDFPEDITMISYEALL
Text: The covalent attachment of a phosphopantetheinyl (4'-PP) arm to a variety of synthases and other proteins is a key posttranslational protein modification. The 4'-PP is installed on the proteins post-translationally from coenzyme A (CoA) on a conserved serine residue by action of phosphopantetheinyl transferase (PPTase) enzymes. Phosphopantetheinylation is essential for synthase activity, and removal of the PPTase gene precludes natural product synthesis in microorganisms, or in the case of fatty acid biosynthesis, renders the organism unviable. PPTase enzymes belong to a distinct structural superfamily. Within bacteria, these enzymes are grouped into two classes based upon primary structure, the AcpS-Type and Sfp-Type PPTases.
Sfp-type PPTases, corresponding to an activator of surfactin production in Bacillus subtilis, are responsible for modifying type I polyketide and nonribosomal peptide synthases of prokaryotes. Sfp-type PPTases are responsible for the activation of a variety of pathogen-associated virulence factors. Among these compounds are toxins such as mycolactone from Mycobacterium ulcerans, siderophores such as vibriobactin from Vibrio cholerae or mycobactin from Mycobacterium tuberculosis, as well as the mycolic acids which form the waxy cell wall of Mycobacteria. The biosyntheses of these natural products are considered attractive targets for drug design.
In search of small molecule Sfp-PPTase inhibitors, a fluorescence quenching assay was developed for detection of Bacillus subtilis Sfp-PPTase enzymatic activity in a miniaturized high-throughput format. The consensus ybbr acceptor peptide DALEFIASKLA was N-terminally labeled with Black Hole Quencher-2 (BHQ-2) and used in combination with rhodamine-labeled coenzyme A as a co-substrate.
Inhibition of Sfp-PPTase was detected by recording the fluorescence intensity change over a 30-minute reaction period at a 525 nm excitation and 598 nm emission. Reagents were supplied by Michael Burkart and Timothy Foley, University of California at San Diego.
This assay is a followup of dry powder purchasing, QC'ing of samples and retesting in the primary screening protocol.
Assay Buffer: 50 mM Hepes-Na pH 7.6, 10 mM MgCl2, 0.01% Nonidet P-40, and 0.01% BSA.
3 uL of Sfp-PPTase enzyme (final concentration 15 nM) and 1 uL of substrate mixture (final concentration for rhodamine-CoA and BHQ-2-YbbR 5 uM and 12.5 uM, respectively) dispensed in columns 1, 2, 5 - 48. Columns 1 and 2 used to generate neutral control (uninhibited reaction)
Three uL of reagents, consisting of buffer (in columns 3 and 4 as negative control) and Sfp-PPTase (in columns 1, 2, 5 - 48) were dispensed into 1,536-well Greiner black solid bottom plate. Compounds (23 nL) were transferred via Kalypsys pintool equipped with 1,536-pin array. The plate was incubated for 15 min at room temperature, followed by the addition of 1 uL substrate to start the reaction. The plate was then centrifuged at 1000 rpm for 15 seconds, and the fluorescence intensity recorded on a ViewLux High-throughput CCD imager (Perkin-Elmer) using standard BODIPY optics (525 nm excitation and 598 nm emission). The plate was then incubated for 30 minutes, and a second read on the ViewLux was performed. The fluorescence intensity difference over the 30-minute period was used to calculate the respective reaction rate for each well.

SMILES | Potency
CCOC(=O)c1c(-c2ccc(C)o2)csc1NC(=O)CSc1nnnn1-c1ccccc1 | 2.35 µM (active)
O=C(CSc1ccccc1)Nc1nnc(COc2ccc(Cl)cc2)s1 | 6.63 µM (active)
Cc1ccnc(NC(=S)N2CCN(c3cccc(C(F)(F)F)c3)CC2)c1 | 14.8 µM (active)
O=C(Nc1nnc(COc2ccc(Cl)cc2)s1)c1ccco1 | 14.8 µM (active)
O=C(Nc1ccc(F)cc1)C1=CC(=O)N2CCN=C2S1 | 11.8 µM (active)
S=C(Nc1ccccn1)c1ccccn1 | 26.4 µM (active)
O=C(CSc1ncnc2sc3c(c12)CCCCC3)NCc1ccco1 | 23.5 µM (active)
CCOC(=O)c1c(C)[nH]c(C2=CSC(=NC3CC3)NN2)c1C | 18.7 µM (active)
COC(=O)Nc1sc2c(c1C(N)=O)CCC(C)C2 (centres undefined) | 26.4 µM (active)
CN(C)c1ccc(C(=S)N2CCN(Cc3ccccc3)CC2)cc1 | 5.27 µM (active)
Nc1c(C(=O)Nc2ccccc2F)sc2nc(-c3ccco3)ccc12 | 10.5 µM (active)
C(=C1\Nn2c(COc3ccccc3)nnc2S1)/c1ccccc1 | 5.27 µM (active)
O=C(/C=C/c1ccccc1)Nc1cccc(S(=O)(=O)Nc2ccccc2F)c1 | 0.527 µM (active)
CCOC(=O)c1nc(NCc2ccccc2)sc1C | 16.7 µM (active)
CCOC(=O)c1cc(-c2ccccc2)sc1NC(=O)c1ccc(OC)cc1 | 23.5 µM (active)
CCc1c(C)sc(NC(=O)C2CCCCC2C(=O)O)c1C(N)=O (centres undefined) | 2.35 µM (active)
CCC(C)(C)n1nnnc1C(c1ccc(O)c(OC)c1)N1CCc2ccccc2C1 (centres undefined) | 21 µM (active)

SMILES | Potency
COc1ccc(OC)c(Nc2nc(=O)c3cccnc3s2)c1 | 13.2 µM (active)
O=C(CSc1nc2scc(-c3ccco3)c2c(=O)n1-c1ccccc1)NCC1CCCO1 (centres undefined) | 3.32 µM (active)
CCOC(=O)c1c(-c2ccc(OC)cc2)csc1NC(=O)C1CCCO1 (centres undefined) | 14.8 µM (active)
Cc1nc(SCC(=O)c2ccc(F)cc2)n[nH]1 | 83.5 µM (active)
Clc1ccccc1-c1nnc2n1N/C(=C/Cc1ccccc1)S2 | 2.96 µM (active)
FC(F)(F)C1CCCN(c2nsc3ccccc23)C1 (centres undefined) | 2.35 µM (active)
COC(=O)c1sc(NC(=O)c2cc(-c3ccccc3)nc3ccccc23)c(C#N)c1C | 5.91 µM (active)
O=C(Nc1nnc(COc2ccc(Cl)cc2)s1)c1cccs1 | 18.7 µM (active)
c1csc(-c2nn3c(C4COc5ccccc5O4)nnc3s2)c1 (centres undefined) | 21 µM (active)
CNC(=O)c1c(N)sc2c1CCCCC2 | 8.35 µM (active)
CCN1CCN(C(=S)c2ccc(O)cc2)CC1 | 2.35 µM (active)
O=C(CN1C(=O)CC(c2ccco2)Sc2ccccc21)Nc1ccccc1F (centres undefined) | 26.4 µM (active)
C(/Cc1ccccc1)=C1\Nn2c(Cn3cnc4ccccc43)nnc2S1 | 21 µM (active)
CC(C)(C)Cc1nnc(NC(=O)CSc2ccccc2)s1 | 5.91 µM (active)
COC(=O)c1c(NC(=O)COC(=O)c2ccc(Cl)cc2[N+](=O)[O-])sc2c1CCCCC2 | 37.3 µM (active)
CCOC(=O)c1c(NC(=O)c2ccccc2Cl)sc2c1CCc1ccccc1-2 | 2.64 µM (active)
Cc1ccc(C2=CSC(NC(=O)CSc3nncn3C)=NN2)cc1 | 21 µM (active)
